PubChem BioAssay (NCI)
Compounds without any hit were thinned out: in the full panel of roughly 79,000, 15% have a hit. Values without a mark were called inactive. The source made the active and inactive calls. Cut-off read from the data, not from the text of the source: active = growth inhibition above about 70%; inactive = the rest.

Experiments:
[1] = NCI Yeast Anticancer Drug Screen. Data for the rad50 strain (AID 155);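 note: 0% = growth of vehicle-only cultures of the same strain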; details: S. cerevisiae rad50 strain growth inhibition; at 50.0 µM; stronger effect = higher value
Method in brief: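 Readout: growth inhibition relative to vehicle-treated cultures. Compound exposure was carried out in a genetically defined yeast strain deficient in DNA damage repair.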

[2] = NCI Yeast Anticancer Drug Screen. Data for the mec2-1 strain (AID 157); details: S. cerevisiae mec2-1 strain, at 50.0 µM, stronger effect = higher value
Method in brief: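 Yeast mec2-1 mutant treated with compound. Readout: growth inhibition vs vehicle controls.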

[3] = NCI Yeast Anticancer Drug Screen. Data for the sgs1 mgt1 strain (AID 161);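 note: 0% = growth of cultures given vehicle only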; details: S. cerevisiae sgs1 mgt1 strain, at 50.0 µM, stronger effect = higher value
Method in brief: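 Mutant yeast exposed to compound; growth scored against vehicle-only wells.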

[4] = NCI Yeast Anticancer Drug Screen. Data for the cln2 rad14 strain (AID 165);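 note: 0% = growth equal to vehicle treated cultures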; details: S. cerevisiae cln2 rad14 strain, at 50.0 µM, stronger effect = higher value
Method in brief: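 cln2 rad14 yeast strain; compound exposure; growth inhibition read vs vehicle controls.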

[5] = NCI Yeast Anticancer Drug Screen. Data for the bub3 strain (AID 167); details: S. cerevisiae bub3 mutant strain, at 50.0 µM, stronger effect = higher value
Method in brief: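 Readout: yeast growth inhibition, expressed relative to vehicle-only wells. The test organism is a mutant strain from a panel with lesions in DNA repair or checkpoint genes.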

[6] = NCI Yeast Anticancer Drug Screen. Data for the mlh1 rad18 strain (AID 175); details: S. cerevisiae mlh1 rad18 strain growth inhibition; at 50.0 µM; stronger effect = higher value
Method in brief: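 Yeast w/ defined DNA-repair lesions; compound exposure; growth vs vehicle controls → % inhibition.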

| Structure (SMILES) | growth inhibition [1] | growth inhibition [2] | growth inhibition [3] | growth inhibition [4] | growth inhibition [5] | growth inhibition [6] |
| --- | --- | --- | --- | --- | --- | --- |
| Oc1ccc2ccccc2c1C(c1cccc2ccccc12)N1CCCCC1 (configuration not stated) | 16.1% | 1.4% | 9.7% | 3.2% | 16.1% | 53.8% |
| Cc1ccc(S(=O)(=O)Nc2nc3ccccc3c(=O)n2C2CCCCC2)cc1 | 27.2% | 11.3% | -43.2% | 2.1% | -19.5% | -3.5% |
| CNCCC(C(=O)O)c1ccccc1 (configuration not stated) | -12.1% | -7.25% | 9.15% | -28.2% | -2.6% | 9.1% |
| c1ccc(Oc2ccc(-c3ccccc3)cc2)cc1 | -28.9% | -52.9% | 1.8% | -7.85% | -8.55% | -31.3% |
| O=[N+]([O-])c1ccc(OC(=S)Oc2ccc([N+](=O)[O-])cc2)cc1 | 3.45% | -16.7% | 2.9% | -4.4% | -0.05% | 1.8% |
| COc1ccc(NC(=O)CCC(=O)CC(=O)c2ccc(C)cc2)cc1 | -18.6% | 31.1% | 39.6% | -23.4% | 17.9% | 36.2% |
| COCN1COCN(C)C1=O | 8.5% | 7.3% | -1.55% | 11.6% | 23.9% | 9.1% |
| Cn1c(=O)oc2cc(C(=O)CSC(=S)N3CCCCCC3)ccc21 | -18.3% | -33.1% | -17.6% | -14.8% | -4.8% | -7.6% |
| Cc1ccc(S(=O)(=O)N2C(=N)C(=S)N(C)C2=O)cc1 | -42.9% | -10.3% | -15.4% | -30.4% | -15.8% | 12.4% |
| N#Cc1ccc(OCCCCCOc2ccc(C#N)cc2I)c(I)c1 | -4.5% | -2.05% | -8% | -22.8% | -0.85% | -44.1% |
| CCOC(=O)C(Cl)C(C)(O)c1ccccc1 (configuration not stated) | 11.2% | -3.65% | 11.9% | -46.7% | 5.8% | 17.8% |
| Cc1nc(N=C(N)N)nc2ccccc12 | 3.4% | -8.45% | 10.7% | 16.8% | 2.65% | 14.2% |
| Cc1cc2nc3n(c2cc1C)C(=O)c1cc2ccccc2cc1-3 | -8.55% | 0.6% | 3.1% | 7.7% | -10.4% | 2.7% |
| COc1ccc2c(c1)CN(C)c1ccc(OC)cc1CN2C | 10.7% | -18.6% | 12.2% | 12.4% | 12.5% | 24.6% |
| CC(=O)NNC(=S)/N=C\c1c(O)c2ccccc2oc1=O | -50.5% | -45.6% | -34.2% | -13.2% | -38.5% | -37.9% |
| Nc1cccc(N)n1.[Cu+2] | -20.1% | -12.1% | -13.8% | -13.2% | -15% | -14.2% |
| CCCc1c[nH]c(-c2ccc(-c3cc(CCC)c(C=O)[nH]3)s2)c1 | -44.8% | -22.8% | -35.9% | -2.8% | -28.9% | -56.7% |
| O=C(NC(O)C(=O)O)c1ccc(Cl)cc1 (configuration not stated) | -10.9% | -10.9% | -6.2% | 17.3% | -6.4% | -27.9% |
| CCOC(=O)c1cc(=O)[nH]c2ccc(OC)cc12 | 17.2% | 22.2% | 2.25% | 35.6% | 11.6% | 7.05% |
| CC(=O)Nc1cc(Cl)cc2c1[nH]c(=O)c1ccccc12 | 9.75% | 5.35% | -2% | -7% | 9.25% | 1.05% |
| CCN(CC)C(=O)C1C(C=C(C)C)C1(C)C (configuration not stated) | 6.95% | 20.4% | 12.2% | 5.3% | -10.1% | 7.55% |

| Structure (SMILES) | growth inhibition [1] | growth inhibition [2] | growth inhibition [3] | growth inhibition [4] | growth inhibition [5] | growth inhibition [6] |
| --- | --- | --- | --- | --- | --- | --- |
| CCCCOC(=O)c1ccc(OC(=O)Nc2ccc(Cl)cc2)cc1 | 10.4% | 42.3% | 39% | -11.2% | 78.7% (active) | 30.2% |
| O=c1nc2oc(-c3ccccc3)cn2c(=O)n1-c1ncc(-c2ccccc2)o1 | 1.35% | -6.9% | 1.4% | 22.4% | 8.1% | 6.05% |
| COc1ccc(NS(=O)(=O)c2ccc(NCc3c4ccccc4nc4ccccc34)cc2)nn1 | -13.3% | 8.2% | 17.2% | 29.7% | -0.45% | 18.5% |
| O=c1[nH]c2ccc(Br)cc2cc1Br | 21.9% | -9% | 0.3% | 6.65% | 2.45% | 20.8% |
| C#CC(C)(O)CCCCCCC (configuration not stated) | 18.3% | -27.1% | 4% | -22.8% | -12.4% | 5% |
| CC(CO)CCNc1ncnc2c1ncn2CCC(=O)O (configuration not stated) | -8.7% | 6% | -29.9% | -23.5% | 17.2% | -0.95% |
| O=c1c(Br)c(-c2ccccc2)[nH]c2ccccc12 | 2.95% | -12.8% | -32.5% | 0.9% | -5.7% | 7.7% |
| O=C1NC(=O)C2C1C1C=C3c4ccccc4N(c4ccccc4)C32[C@H]2C(=O)NC(=O)[C@@H]12 (some centres not stated) | -3.4% | -13.2% | 7.15% | 24.9% | 17.4% | -4.9% |
| C/C(CC1SCCCS1)=C(/C)CC1SCCCS1 | -34.8% | -38.6% | -23.1% | -5% | 2.25% | -45% |
| CCCNC(=O)Cn1c(C)cc2ccccc21 | 6.55% | 6.25% | 26.2% | 22.7% | 15.4% | -82.5% |
| CCCCCCCCSC#N | 7.95% | -11% | -3.6% | 23.9% | 2% | -1.4% |
| Cc1ccc(S(=O)(=O)OC2CCCCCC2c2ccccc2)cc1 (configuration not stated) | 7.85% | -5.1% | 0.05% | -42.5% | -2.75% | -3.55% |
| Nc1nc2c3nc(Nc4ccccc4)sc3nc(=O)n2c2sc(Nc3ccccc3)nc12 | 1.85% | 1.65% | 2.75% | -4.15% | -20.3% | 2.6% |
| C[C@]12CCC(=O)C=C1CC[C@@H]1[C@@H]2CC[C@]2(C)C(=O)NC(=O)C[C@@H]12 | -1.65% | -15.8% | 32.6% | 24.9% | -3% | -16.9% |
| COc1cc2c(cc1OC)C(c1c(Cl)cccc1Cl)=NCC2 | 13.1% | 10% | 41.4% | 4.25% | 42.6% | 12.7% |
| Cn1c(=O)c(-c2ccccc2)c(O)c2ccccc21 | 14.8% | 12.4% | -2.4% | 27.4% | -8.1% | -20.4% |
| CC(C)C1CCC(=O)CC1 | 9.9% | 0.35% | -1% | -12.2% | 0.75% | -4.9% |
| C/C(CC(=O)Nc1ccc(C)c(C)c1)=N\N(c1ccccc1)c1ccccc1 | -16.6% | -13.8% | -27% | -3.4% | -17.6% | -20.5% |
| Cc1ccc(C2OC(=O)C(=O)C2=O)cc1 (configuration not stated) | -35.9% | -21.4% | -23.2% | -21.6% | -32% | -3.35% |
| CCOC(=O)c1c(C(C)=O)cnc2c(C#N)cnn12 | -1.15% | -1.55% | -4.95% | 41% | 0.6% | -10.9% |
| CS/N=C(\c1ccccc1)N1CCOCC1 | -38.2% | -5.7% | -4.95% | -21.1% | 4.25% | 5.2% |
